Test results taken from PubChem BioAssay.
Records with an inconclusive call do not appear. Values without a mark were called inactive. Activity calls are given as the source filed them.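 How the source made its calls: active means viability at or below 27.92% in each of two runs, the all-compound median minus 4 SD; inconclusive means no clear call, values can overlap the other calls; inactive means the rest.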

test: viability of PTEN-null HCT116 cells – cell-based, HCT116 clonal line, CellTiter-Glo, pilot screen (AID 824); conditions: HCT116 PTEN-deleted viability, 60 h, at 10 µM, hits give low values;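 further: 0% = 20 µM Hyamine control and 100% = vehicle cell control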

Question: With `Cc1cc(C(=O)NCc2ccc3c(c2)OCO3)n(-c2ccccc2)n1` as the compound, how does the viability read?
Answer: 96.3%

Question: With `Cc1oc(-c2cccs2)nc1CS(=O)CC(=O)NCCc1ccccc1` (stereo unspecified) as the compound, how does the viability read?
Answer: 97.5%

Question: For `CCOc1ccc(C(=O)Nn2cnnc2)cc1`, which viability is on record?
Answer: 103%

Question: Which viability does the source give for `COc1ccc(C(=O)Nc2c(N)nc(SCC(=O)N3CCCCCC3)[nH]c2=O)cc1OC` here?
Answer: 102%

Question: Which viability does the source give for `Cc1nnc(NC(=O)CSc2nnc(Cc3cccn3C)n2C)s1` here?
Answer: 104%

Question: Which viability does the source give for `O=C(c1ccccn1)N(CC1CCCO1)C1(C(=O)NC2CCCCC2)CCCCC1` (stereo unspecified) here?
Answer: 92.3%

Question: Which viability does the source give for `O=C(Cc1n[nH]c(=O)c2ccccc12)NCc1ccccn1` here?
Answer: 99%

Question: Which viability does the source give for `Cn1c(C(=O)N2CCCCCC2)cc2c(=O)n(C)c3ccccc3c21` here?
Answer: 92.3%

Question: For `COC(=O)c1ccccc1NC(=O)CSc1nc(N)cc(N)n1`, which viability is on record?
Answer: 98.3%

Question: With `COc1ccc(C2(CNC(C)=O)CCOCC2)cc1OC` as the compound, how does the viability read?
Answer: 97.8%

Question: For `CCc1ccc(-c2nc(C(N)=O)c3[nH]c(=O)n(-c4ccccc4OC)c3n2)cc1`, which viability is on record?
Answer: 24% (active)

Question: With `Cc1ccccc1-c1nc(CN2CCC(C(=O)O)CC2)c(C)o1` as the compound, how does the viability read?
Answer: 93.9%

Question: Which viability does the source give for `Cc1ccc(C)c(NC(=O)CS(=O)(=O)c2c[nH]c3ccccc23)c1` here?
Answer: 93.5%

Question: For `COc1ccc(N2CSC3=C(C#N)C(c4ccc(OC)c(OC)c4)CC(=O)N3C2)c(OC)c1` (stereo unspecified), which viability is on record?
Answer: 81.7%

Question: Which viability does the source give for `O=C1CCc2cc(S(=O)(=O)NC(Cc3ccccc3)C(=O)NCC3CCCO3)ccc2N1` (stereo unspecified) here?
Answer: 92.8%

Question: For `COC(=O)c1c(C)nc(C)c2c(=O)oc3ccccc3c12`, which viability is on record?
Answer: 104%
